# PubChem BioAssay AID652172 (National Center for Advancing Translational Sciences (NCATS), 2013)
# The other results are listed elsewhere or left out. Results filed as inconclusive are left out. Calls of active or inactive are those of the source. Calls follow the shape of the dose curve; as a rule, active = well fitted inhibition curve with a large enough effect; inconclusive = small, poorly fitted or top-dose-only effect; inactive = flat fitted curve, though single readings scatter.
# Molecular target: Ubiquitin carboxyl-terminal hydrolase 2 (Homo sapiens) (UniProt O75604)
# Sequence (O75604 whole entry, looked up): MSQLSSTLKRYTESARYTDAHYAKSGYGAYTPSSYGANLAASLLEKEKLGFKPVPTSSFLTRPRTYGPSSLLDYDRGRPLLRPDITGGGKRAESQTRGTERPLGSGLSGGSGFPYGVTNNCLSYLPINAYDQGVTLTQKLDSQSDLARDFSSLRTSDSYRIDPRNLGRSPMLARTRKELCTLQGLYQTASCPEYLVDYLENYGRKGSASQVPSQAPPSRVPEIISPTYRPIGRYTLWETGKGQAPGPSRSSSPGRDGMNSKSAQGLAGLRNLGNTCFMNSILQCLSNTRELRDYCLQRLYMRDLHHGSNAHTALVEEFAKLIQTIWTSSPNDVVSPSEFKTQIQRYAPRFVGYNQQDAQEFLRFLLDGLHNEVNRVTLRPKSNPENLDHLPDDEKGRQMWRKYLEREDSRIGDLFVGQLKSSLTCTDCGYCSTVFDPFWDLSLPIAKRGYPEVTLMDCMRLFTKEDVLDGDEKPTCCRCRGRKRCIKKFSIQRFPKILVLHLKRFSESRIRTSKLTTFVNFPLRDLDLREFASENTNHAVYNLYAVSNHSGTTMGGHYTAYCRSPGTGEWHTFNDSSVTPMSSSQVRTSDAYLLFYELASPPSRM
# Experiment: Confirmation Assay for Inhibitors of Ubiquitin-specific Protease USP2a Using CHOP2 as the Reporter: K633
# Settings: USP2 cleavage of DiUb K63-3IQF, fluorescence kinetic
# From the text: Homeostasis of cellular proteins is maintained through a combination of synthesis and degradation. The pathway that accounts for the majority of protein degradation is the ubiquitin-proteasomal pathway. Ubiquitin (Ub) is highly conserved in all cells and the generation of a multi-Ub chain typically targets proteins for degradation by the proteasome. However, ubiquitination is highly reversible and dynamic. Deubiquitination, the reverse process, is catalyzed through the action of enzymes referred to as isopeptidases or deubiquitinating enzymes (DUBs). This group of enzymes is collectively responsible for maintaining adequate pools of free ubiquitin and regulating the ubiquitination status of cellular proteins. The class of DUBs referred to as the ubiquitin-specific proteases (USP) family functions endoproteolytically to cleave Ub chains from a wide range of protein substrates. […] Confirmed qHTS active compounds were tested in an orthogonal USP2 assays utilizing a di-ubiquitin substrate labeled with a quencher on one ubiquitin and a fluorescent compound on the other, i.e. the substrate has internally quenched fluorescence or IQF (Lifesensors). In the presence of active USP2, the diubiquitin (DiUb) is cleaved and the fluorescence at 598 nm increases. […] Upon inhibition of USP2, the fluorescence signal from cleaved substrate increases less over time than in the absence of an inhibitor. […]
row,SMILES,Potency
1,Cc1ccc(-c2cc(C(=O)Nc3ncco3)c3ccccc3n2)cc1C,3.43 µM (active)
